From PubChem BioAssay
HCMV antiviral: inhibitors of human cytomegalovirus; HFF cells, HCMV-luciferase reporter, 72 h; hits give low values; activity change, negative = inhibition, % at 57.5 µM; 410,000 tested, 4.5% active; AID 1259415; in the data active = activity change below about -60%; inconclusive = no clear call, values can overlap the other calls; inactive = above about -39%
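Luciferase read-out from HCMV-luciferase-infected HFFs (MOI 1 PFU/cell) 72 h post infection at 37C; compounds added after 16 h cell attachment; activity normalized between buffer-only basal and Salinomycin (10uM) inhibitor controls.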
MARV entry inh: Marburg virus entry inhibition; Potency, µM (highest dose often 37.8 µM), inactives show top-dose activity change, negative = inhibition, usual class: inhibitors; 300,000 tested, 1.8% active; AID 540276; Marburg virus pseudotyped entry inhibition, cell reporter; calls by dose curve; tested in HEK293 cells; note: potency is the fitted concentration of half-maximal effect
LASV entry inh: Lassa virus entry inhibition; Lassa virus pseudotype entry inhibition, cell reporter; Potency, µM (titrated, usually from 37.9 µM), for inactives: top-dose activity change, negative = inhibition, actives largely listed as inhibitors; 300,000 tested, 1.2% active; AID 540256; calls by dose curve; tested in HEK293 cells; note: potency is the fitted concentration of half-maximal effect; nearly all actives have a fitted effect of over 50% in size
FMDV antiviral: blocks foot and mouth disease virus; FMDV antiviral cell-based qHTS; Potency, µM (top dose mostly 57.9 µM), without a hit: top-dose activity change, negative = inhibition, usual class: inhibitors; 410,000 tested, 1.2% active; AID 1159524; calls by dose curve; tested in HEK293T cells; note: read-out not given here; potency is the fitted concentration of half-maximal effect; nearly all actives have a fitted effect of over 45% in size
Numbers without * were called inactive; ? = inconclusive; . = no result shown; [ ] = remark or other dose. In the library only some 6.2% were active in any assay of this set; here they are far more common. % is set by controls: 0 for no effect and ±100 for the full control effect.

SMILES	HCMV antiviral	MARV entry inh	LASV entry inh	FMDV antiviral
CCN(CC)CCOc1nnc(-c2ccc(OC)cc2)c2ccccc12	-72*	.	.	11%
CC(C)N(c1ccccc1)c1ccc(NC(=S)NCCN(C)C)cc1	-26	11µM*	?	?
FC(F)(F)C1=Nc2cccc3cccc(c23)N1	-13	4%	?	16µM*
Cc1cccc(C(=O)Nc2ccc(C(=O)OCc3cc(=O)n4nc(C5CC5)sc4n3)cc2)c1	-10	.	3.2µM*	14µM*
CN1C2CCC1CC(OC(c1ccc(F)cc1)c1ccc(F)cc1)C2 (centres undefined)	.	.	.	-11%
CCCn1c(CC)nc([N+](=O)[O-])c1Sc1ccc(F)cc1	-40	-2%	-2%	18µM*
Cc1sc2ncnc(N3CCC(C(=O)NNC(=O)c4ccc(Cl)cc4)CC3)c2c1C	?	-27%	13%	25µM*
CC1=NN(C(C#N)c2ccc([N+](=O)[O-])cc2)C(C)(C)C1 (centres undefined)	-26	8%[14.2 µM]	-8%	-3%
CN(C)c1ccc(N=Nc2ccc(C(=O)O)cc2)cc1	-15	2.8µM*	7.1µM*	11µM*
COc1ccccc1Nc1c2c(nc3ccc(N)cc13)CCCC2	-31	.	.	-19%
O=C(NN1C(=O)c2ccc(-c3ccc4c(c3)C(=O)N(NC(=O)c3cccnc3)C4=O)cc2C1=O)c1cccnc1	-77*	-10%	20%[46.1 µM]	1%
CC(C)Oc1ccc(C(=O)Nc2nnc(SCC(=O)N3CCOCC3)s2)cc1	-21	?	2.8µM*	?
COc1ccc(CNCCc2c(C)[nH]c3ccc(OC(F)(F)F)cc23)c(OC)c1	-66*	6.3µM*	?	-12%
COc1cccc(Cn2cc(C)cc(NC(=O)NCc3ccccc3)c2=O)c1	11	.	.	35%
Cc1ccc(NC(=O)Nc2nnc(SCC(=O)N3CCC(C)CC3)s2)cc1	-88*	.	20%[46.1 µM]	-6%
CCOC(=O)N1CCN(C2=C(NS(=O)(=O)c3ccc(Br)cc3)C(=O)c3ccccc3C2=O)CC1	-27	.	.	26%
COc1ccc(CN(C)C(=O)CCc2ccc(S(=O)(=O)N3CCCCCC3)cc2)c(OC)c1	-13	.	.	0%
O=C(NCCc1ccc(Cl)cc1)c1ccc(CS(=O)Cc2cccc(Cl)c2)o1 (centres undefined)	-64*	.	-8%[46.1 µM]	?
CCOC(=O)c1c(C)[nH]c(C)c1C(=O)COC(=O)/C=C/c1cccc(Cl)c1	-14	-2%	-25%	-15%
CCCOc1ccc(C2C(C(=O)c3ccc(C)o3)=C(O)C(=O)N2Cc2ccco2)cc1 (centres undefined)	3	.	.	-5%
CCOc1ccc(N(C)S(=O)(=O)c2cc(-c3cc(C)no3)ccc2CC)cc1	-90*	?	?	18µM*
CCOC(=O)C1(Cc2cccc(OC)c2)CCN(Cc2cccc(OC)c2O)CC1	-73*	?	?	25µM*
COc1ccc(OC)c(C2NC(=S)NC(C)=C2C(=O)Nc2ccccn2)c1 (centres undefined)	-99*	30%[46.1 µM]	9%	-10%
CCCn1cc(CN2CCC(Cc3cccc(F)c3)(C(=O)OCC)CC2)c(C)n1	-1	.	.	33%
COc1cc(S(=O)(=O)N2CCN=C2c2ccccc2)ccc1F	-5	?	?	-20%
SMILES	HCMV antiviral	MARV entry inh	LASV entry inh	FMDV antiviral
Cc1ccc(S(=O)(=O)NCc2nc(-c3ccccc3)no2)cc1	-27	-2%	-13%	0%
Cc1ccc(C(=O)Nc2ccc(Cl)cn2)cc1	50	7.3µM*	?	-10%
COC(=O)c1ccc(C(=O)OC)c(N)c1	.	-2%	.	.
CN(CCO)c1cc(Sc2nc3ccccc3s2)c2nonc2c1[N+](=O)[O-]	-104*	?	?	22µM*
CSc1ccc(/C=C/c2nc3ccccc3n2S(=O)(=O)c2cccc(Cl)c2)cc1	-65*	-18%[46.1 µM]	?	-86%
CC(C)(C)NC(=O)CN(Cc1ccc2c(c1)OCO2)C(=O)CNS(=O)(=O)c1ccc(F)cc1	-16	-8%[46.1 µM]	0%	14%
Cc1nc(Nc2ccccc2)sc1-c1ccccc1	86	?	?	0%
CCc1ccc(NC(=O)Nc2cc(C(=O)NCC3CCCO3)ccc2N2CC3CC(C2)c2cccc(=O)n2C3)cc1 (centres undefined)	0	.	.	-8%
COc1ccc(OC)c(C2CC(=O)C3=C(C2)NC(=O)CC3c2ccc(O)c(OC)c2)c1 (centres undefined)	-10	-10%	-11%	0%
COc1cccc(N2CCN(C(=O)C3CCCN(S(=O)(=O)c4cccc5nsnc45)C3)CC2)c1 (centres undefined)	-8	?	?	-24%
Cc1ccc([N+](=O)[O-])cc1-c1ccc(/C=N/NC(=O)c2cc3c(ccc4ccccc43)o2)o1	-29	22%	14%	-15%
Cc1cc(N2CCN(C)CC2)nc2ccc(NC(=O)Nc3cccc(Cl)c3)cc12	-99*	.	?	3%
Cc1cccc(NC(=S)NC(C)(C)CC(C)(C)C)c1	-65*	?	-14%[46.1 µM]	-18%
CCC1NC(=O)c2cc3ccccc3cc2-n2c1nc1cc(C)cc(C)c1c2=O (centres undefined)	-10	.	.	-25%
CC(C)[C@H](NC(=O)c1ccccc1)C(=O)OCC(=O)/C=C1/N(C)c2ccccc2C1(C)C	-68*	-41%	-21%	?
CCN(CC)C(=O)Cn1cnc2sc(C(=O)N3CCN(Cc4ccc5c(c4)OCO5)CC3)c(C)c2c1=O	-97*	-21%[46.1 µM]	?	-25%
Cc1cc(C)c(NS(=O)(=O)c2ccc(-c3cnc(C4CC4)o3)cc2)c(C)c1	-92*	.	?	-8%
Cc1nnc(NC(=O)C2COc3ccccc3O2)s1 (centres undefined)	71	-13%	?	32%
CCOC(=O)C1=NNC(C(=O)c2ccccc2)C1c1ccc(Cl)cc1 (centres undefined)	-19	?	-38%[46.1 µM]	-14%
OC1(c2ccccc2)CCN(Cc2ccccc2)C2CCCCC21 (centres undefined)	-32	8.9µM*	?	-28%
CCOC(=O)[C@]12Cc3ccccc3[C@H]1N(Cc1ccccc1)C(=O)c1cc(OC)ccc12	12	.	.	?
Cn1ncc(N=Cc2ccccc2O)c1C(=O)N1CCOCC1	1	3%	1%	-9%
Cc1ccc(-c2nnc(-c3ccccc3)o2)cc1	108	16µM*	10µM*	-20%
CC(C(=O)c1ccccc1)[n+]1cccc(C(N)=O)c1 (centres undefined)	-26	5%[46.1 µM]	-9%	-4%
COc1ccccc1Cc1c(-c2ccco2)nc2c(C)cc(Br)cn12	.	.	.	14µM*
SMILES	HCMV antiviral	MARV entry inh	LASV entry inh	FMDV antiviral
COc1ccc2nc(N(Cc3cccnc3)C(=O)c3ccc4c(c3)OCCO4)sc2c1	40	.	6%[46.1 µM]	-15%
O=C(NCCc1cccnc1)c1cnn(-c2ncc3c(n2)-c2ccccc2CC3)c1C1CC1	.	.	.	7%
CCN(CC)C(=O)c1oc2ccc(S(=O)(=O)N3CC(C)CC(C)C3)cc2c1C (centres undefined)	-88*	?	?	-28%
Clc1cccc(Nc2ncnc3ccc(Br)cc23)c1	-62*	?	-24%	.
Cc1cc(C)c(S(=O)(=O)Oc2ccccc2[N+](=O)[O-])c(C)c1	?	?	3.2µM*	-26%
Cc1cc(C)c2cc(N)c(Cl)nc2n1	-11	.	.	-12%
Cc1cc(=O)oc2cc(OCC3CC(c4ccc(Cl)cc4)=NO3)ccc12 (centres undefined)	-35	-28%	-21%	-5%
